Inconclusive results are not listed. Unmarked numbers belong to inactive results. Active and inactive are the calls of the source. Calls follow the shape of the dose curve; as a rule, active = well fitted inhibition curve with a large enough effect in the repeat runs; inconclusive = weak or mixed curves; inactive = no such curve, though single readings can be large or run the other way.
% is scaled to controls: 0 for no effect and ±100 for the full control effect; potency is read from the fitted curve at half-maximal effect.

This test can be described thus: qHTS assay to identify small molecule antagonists of the thyroid receptor (TR) signaling pathway (AID 743065). Also: nearly all actives have a fitted effect of over 55% in size. The note with it: GH3.TRE-Luc, T3-stimulated luciferase inhibition, 23.5 h; series mostly up to 70.3 µM; activity, negative = inhibition: at the top concentration. An excerpt: U.S. Tox21 Program National Center for Advancing Translational Sciences [NCATS] NIH Chemical Genomics Center [NCGC] U.S. Environmental Protection Agency [EPA] National Institutes of Environmental Health Sciences [NIEHS] National Toxicology Program [NTP] U.S. Food and Drug Administration [FDA] Tox21 Assay Overview: Thyroid receptor (TR), a nuclear hormone receptor, plays an important role in development, proliferation, differentiation, metabolism, brain function, and cardiovascular system. […] To profile the Tox21 10K compound library in TR signaling, a cell-based GH3-TRE-Luc assay (GH3.TRE-Luc cell line, developed by the laboratory of Dr. Albertinka J. Murk, Wageningen University) was used to measure the inhibition of TR. GH3 (rat pituitary tumor) cells stably expressing a TR activity sensor consisting of two TR response elements and a luciferase reporter gene.
Tox21 Assay Protocol Summary: GH3.TRE-Luc cells were dispensed at 1500 cells/4 uL/well into 1536-well white solid bottom plates using a Multidrop Combi dispenser (Thermo Fisher Scientific Inc., Waltham, MA). After the assay plates were incubated at 37 C for 4 hours, 23 nL of library compound or DMSO controls was transferred to the assay plates by a pintool station (Kalypsys, San Diego, CA), followed by addition of 1 ul of T3 (1 nM, final concentration in the wells) to stimulate TR transactivation. The assay plates were incubated at 37 C for 23.5 h, and then 1 uL of CellTiter-Fluor reagent (Promega, Madision, WI) of measuring cytotoxicity was added to each well using a Bioraptr Flying Reagent Dispenser (FRD) workstation (Beckman Coulter, Indianapolis, IN, USA). The plates were incubated at 37 C and 5% CO2 for additional 30 min, and fluorescence intensity was measured by a ViewLux plate reader (PerkinElmer, Shelton, CT). For measuring luciferase reporter gene activity, 4 uL of ONE-Glo Luciferase Assay reagent (Promega) was added to each well using a Bioraptr FRD (Beckman Coulter), followed by 30 min incubation at room temperature. The luminescence intensity of plates was recorded by a ViewLux plate reader (PerkinElmer, Shelton, CT).
On the technique in general: qHTS replaces the single test concentration by a dilution series.
As for `CN1CCCC(n2nc(Cc3ccc(Cl)cc3)c3ccccc3c2=O)CC1` (stereo not given), the Potency was 21.1 µM (active).

In the case of `Cc1ccccc1N=C(N)Nc1ccccc1C`, the “activity, negative = inhibition” value was -20.6%.

For the molecule `Cc1ccc(OC(=O)c2ccccc2O)cc1`, the “activity, negative = inhibition” value is -0.0807%.

For `CC(=O)OCC[N+](C)(C)C`, the “activity, negative = inhibition” value is 11.3%.

In the case of `CO/N=C(/C(=O)N[C@@H]1C(=O)N2C(C(=O)O)=C(COC(N)=O)CS[C@H]12)c1ccco1`, the Potency entry was “inactive”.

On to `CC=C(Cl)Cl`, for which the “activity, negative = inhibition” value is 2.48%.

As for `Cc1ccc(C(C)(C)O)cc1`, the “activity, negative = inhibition” value was 0.218%.

Consider `NCCNCCO`, for which the “activity, negative = inhibition” value was -1.38% [at 95 µM].

Turning to `O=C=Nc1cccc(C(F)(F)F)c1`, the Potency was 54.1 µM (active).

Consider `CC1(C)[C@@H](OC(=O)CCC(=O)O)CC[C@]2(C)[C@H]3C(=O)C=C4[C@@H]5C[C@@](C)(C(=O)O)CC[C@]5(C)CC[C@@]4(C)[C@]3(C)CC[C@@H]12`, for which the “activity, negative = inhibition” value was -0.992% [at 32.5 µM].

Regarding `CCOC(=O)c1ccc(C#Cc2ccc3c(c2)C(C)(C)CCS3)nc1`, the “activity, negative = inhibition” value was 0.919%.

For `OCCOCC#CCOCCO`, the “activity, negative = inhibition” value is 17.4%.

As for `CC(=O)NC1(c2cccc(F)c2)CCN(CC[C@@]2(c3ccc(Cl)c(Cl)c3)CN(c3ccccc3)C(=O)CO2)CC1`, the Potency is 10.9 µM (active).

In the case of `CCCCN1CCCC1C(=O)Nc1c(C)cc(C)cc1C` (stereo not given), the “activity, negative = inhibition” value was -22.3%.

With `CN(C)CCC=C1c2ccccc2C=Cc2ccccc21`, the Potency is 26.6 µM (active).

Turning to `CN1C(=O)N(c2ccccc2Br)Cc2cnc(Nc3ccc4c(c3)OCC(CO)O4)nc21` (stereo not given), the Potency is 27.3 µM (active).

`COc1cc(C(=O)NCCCCCC(=O)O)cc(OC)c1OC`: the “activity, negative = inhibition” value is 6.34%.

`CC(=O)OCCN(CCOC(C)=O)c1ccc(N=Nc2ccc([N+](=O)[O-])cc2C#N)cc1`: the Potency was 61.1 µM (active).

`O=C(/C=C/c1ccccc1)OCCc1ccccc1`: the “activity, negative = inhibition” value was 3.18%.

On to `CC(CN(C)C)C(C)(O)Cc1ccc(Cl)cc1` (stereo not given), for which the “activity, negative = inhibition” value is -21.5%.

For the molecule `CN1CCCC(CC2c3ccccc3Sc3ccccc32)C1` (stereo not given), the Potency is 7.17 µM (active).

In the case of `CC(=O)Nc1ccc(C)cc1C`, the “activity, negative = inhibition” value was 14.3%.

Consider `C[C@@H](O[C@H]1OCCN(Cc2n[nH]c(=O)[nH]2)[C@H]1c1ccc(F)cc1)c1cc(C(F)(F)F)cc(C(F)(F)F)c1`, for which the Potency was 10.6 µM (active).

Take `CC(C)=CCC1C(=O)N(c2ccccc2)N(c2ccccc2)C1=O`: the Potency is 21.1 µM (active).

Take `COc1cc(Nc2c(C#N)cnc3cc(OCCCN4CCN(C)CC4)c(OC)cc23)c(Cl)cc1Cl`: the Potency was 9.44 µM (active).

In the case of `CC(C)COCC(CN(Cc1ccccc1)c1ccccc1)N1CCCC1` (stereo not given), the Potency is 10.6 µM (active).

In the case of `C(=C\c1ccccc1)/c1ccccc1`, the “activity, negative = inhibition” value is 10.2% [at 95 µM].

Take `O=C1c2ccccc2C(=O)C1c1nc2ccccc2c(Br)c1O`: the “activity, negative = inhibition” value is -10.7%.

As for `CC(C)=CC(=O)C=C(C)C`, the “activity, negative = inhibition” value was 28.6%.

For the molecule `N#CCCN(CCO)CCO`, the “activity, negative = inhibition” value was 26.7%.

As to `C[C@@H](O)[C@H]1C(=O)N2C(C(=O)O)=C([C@H]3CCCO3)S[C@H]12`, the “activity, negative = inhibition” value was 8.49%.

With `O=C(OCC(O)CO)c1ccccc1Nc1ccnc2cc(Cl)ccc12` (stereo not given), the “activity, negative = inhibition” value is -6.49% [at 32.5 µM].

For `CC(C)(O)c1ccc(CNC(=O)c2cccnc2Oc2ccc3nonc3c2)cc1`, the “activity, negative = inhibition” value was -11.6%.

As for `CCC(OCCCOC)OC(C)=O` (stereo not given), the “activity, negative = inhibition” value was 0.264% [at 95 µM].

As to `CCCCCCCCCCCCCCN(CCO)CCO`, the Potency was 17.2 µM (active).

Turning to `O=C(Cn1ccnc1[N+](=O)[O-])NCCO`, the “activity, negative = inhibition” value is 7.41%.

Take `C[C@@H]1CN(CCCn2c3ccccc3c3ccccc32)C[C@H](C)N1`: the Potency is 8.41 µM (active).

In the case of `O=c1[nH]c2ccc(Cl)cc2o1`, the “activity, negative = inhibition” value is 2%.

As for `O=C(O)CCCCCCCCCCCBr`, the “activity, negative = inhibition” value was 0.287%.

Turning to `CC[N+](CC)(CCNC(=O)C(=O)NCC[N+](CC)(CC)Cc1ccccc1Cl)Cc1ccccc1Cl`, the “activity, negative = inhibition” value is 8.04%.

The values are drawn from PubChem BioAssay (Tox21).
